Experimental data as given in PubChem BioAssay.
Calls of active or inactive are those of the source. Unless noted, the rule behind the calls is not given here.

Tests used:
[1] = HepG2 liver cancer cell viability effects, profiling panel, resazurin fluorescence, 24 h, PK04 Diversity Set (AID 1172); conditions: higher = more signal
[2] = basal S. cerevisiae growth modulation, no modifier, primary screen, OD600, strain BY4716, 24 h, basal condition (AID 1173); conditions: OD600, 24 h, higher = more signal, called active from +8 up or from −8 down
[3] = MM1S myeloma cell viability, profiling panel, resazurin fluorescence, basal, 24 h, PK04 Diversity Set (AID 1174); conditions: higher = more signal, called active from +8 up or from −8 down;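 note: MM1S multiple myeloma cell line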
[4] = target: Dihydroorotate dehydrogenase (quinone), mitochondrial (Plasmodium falciparum (isolate 3D7)) (UniProt Q08210); test: PfDHODH enzyme inhibitors, primary screen, biochemical, C-terminal His tag, absorbance 600 nm (AID 1175); conditions: DCIP absorbance 600 nm, higher = more signal, called active from +8 up or from −8 down;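 note: recombinant parasite enzyme with a five histidine tag at its C terminus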
Dihydroorotate dehydrogenase (quinone), mitochondrial (Plasmodium falciparum (isolate 3D7)), sequence (Q08210 whole entry, looked up): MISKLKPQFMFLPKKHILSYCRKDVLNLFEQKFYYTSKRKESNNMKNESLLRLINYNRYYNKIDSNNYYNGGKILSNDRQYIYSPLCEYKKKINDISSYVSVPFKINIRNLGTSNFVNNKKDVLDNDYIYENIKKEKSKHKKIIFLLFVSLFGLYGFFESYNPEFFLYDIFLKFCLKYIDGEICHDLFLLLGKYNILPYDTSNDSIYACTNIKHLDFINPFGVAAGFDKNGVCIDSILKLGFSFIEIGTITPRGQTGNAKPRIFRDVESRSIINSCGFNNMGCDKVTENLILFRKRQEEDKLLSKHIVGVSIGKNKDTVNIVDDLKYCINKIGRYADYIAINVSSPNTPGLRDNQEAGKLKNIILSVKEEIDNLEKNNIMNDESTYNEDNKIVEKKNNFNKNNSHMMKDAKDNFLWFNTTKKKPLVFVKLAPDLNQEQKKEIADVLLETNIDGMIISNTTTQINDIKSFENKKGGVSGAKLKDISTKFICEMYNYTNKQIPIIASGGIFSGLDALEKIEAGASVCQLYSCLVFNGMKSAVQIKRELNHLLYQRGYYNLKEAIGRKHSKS

[5] = P. aeruginosa biofilm formation inhibitors, primary screen, strain PAO1, LB-PBS medium, absorbance 600 nm (AID 1176); conditions: P. aeruginosa PAO1 growth/biofilm, A600, 12 h; higher = more signal
[6] = S. cerevisiae RM11-1a growth modifiers, primary screen, strain RM11-1a, OD600, basal, 24 h (AID 1177); conditions: OD600, 24 h, higher = more signal, called active from +8 up or from −8 down;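 note: cultures grown under basal conditions with no added stressor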
[7] = E. coli acrAB mutant growth effects, primary screen, E. coli filamentation inducers, strain DRC39, OD650, 24 h (AID 1178); conditions: higher = more signal, called active from +8 up or from −8 down;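 note: growth measured as culture turbidity by optical density at 650 nm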
[8] = E. coli acrAB mutant growth effects, primary screen, E. coli filamentation inducers, strain DRC39, OD650, 48 h (AID 1179);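 note: screen aims at cell division blockers that make cells filament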; conditions: E. coli DRC39 delta-acrAB growth, higher = more signal, called active from +8 up or from −8 down
[9] = RPMI8226 myeloma cell viability, profiling panel, resazurin fluorescence, basal, 24 h, PK04 Diversity Set (AID 1180); conditions: higher = more signal;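 note: RPMI8826 multiple myeloma cell line at 5000 cells per well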
[10] = target: E3 ubiquitin-protein ligase XIAP (Homo sapiens) (UniProt P98170); test: XIAP binders, primary screen, biophysical, small-molecule microarray, fluorescence 635 nm (AID 1181); conditions: small-molecule microarray binding, higher = more signal;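 note: score merges 667 nm emission and signal to noise over triplicate slides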
E3 ubiquitin-protein ligase XIAP (Homo sapiens), sequence (P98170 whole entry, looked up): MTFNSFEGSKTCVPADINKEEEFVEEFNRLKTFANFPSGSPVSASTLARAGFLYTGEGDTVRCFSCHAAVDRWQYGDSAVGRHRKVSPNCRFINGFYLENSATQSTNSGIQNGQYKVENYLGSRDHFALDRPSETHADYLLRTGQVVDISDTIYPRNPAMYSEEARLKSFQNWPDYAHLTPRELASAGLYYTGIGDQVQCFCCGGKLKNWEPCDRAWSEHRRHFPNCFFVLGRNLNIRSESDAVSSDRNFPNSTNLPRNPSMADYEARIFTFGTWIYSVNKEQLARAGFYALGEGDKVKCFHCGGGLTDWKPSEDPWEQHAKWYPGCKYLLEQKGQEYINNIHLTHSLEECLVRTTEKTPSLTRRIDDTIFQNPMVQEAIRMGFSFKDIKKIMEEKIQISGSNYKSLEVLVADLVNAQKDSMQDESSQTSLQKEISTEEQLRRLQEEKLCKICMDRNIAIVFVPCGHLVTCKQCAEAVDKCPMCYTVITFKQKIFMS

[11] = test system: XIP peptide (Xip251-270) binding; test: small-molecule binders of XIP peptide, primary screen, biochemical, small-molecule microarray, fluorescence 635/667 nm, 0.1 µg/mL protein (AID 1182); conditions: fluorescent protein binding, 635 nm, higher = more signal, called active from +8 up or from −8 down
[12] = test system: XIP peptide (Xip251-270); test: small-molecule binders of XIP peptide, primary screen, biochemical, small-molecule microarray, fluorescence 635/667 nm, 0.5 µg/mL protein (AID 1183); conditions: small-molecule microarray binding, fluorescence 635 nm; higher = more signal
[13] = Plasmodium falciparum growth inhibition, primary screen, strain 3D7, DAPI fluorescence, 100 nL (AID 1184);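 note: parasites grown inside human red blood cells in medium with human serum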; conditions: P. falciparum 3D7 growth, 3 d, higher = more signal
[14] = target: Homeobox protein Hox-A13 (Mus musculus) (UniProt Q62424); test: inhibitors of HoxA13-DNA binding, primary screen, biochemical, fluorescence polarization, labeled oligonucleotide (AID 1185); conditions: 15 min, higher = more signal, called active from +8 up or from −8 down
Homeobox protein Hox-A13 (Mus musculus), sequence (Q62424 whole entry, looked up): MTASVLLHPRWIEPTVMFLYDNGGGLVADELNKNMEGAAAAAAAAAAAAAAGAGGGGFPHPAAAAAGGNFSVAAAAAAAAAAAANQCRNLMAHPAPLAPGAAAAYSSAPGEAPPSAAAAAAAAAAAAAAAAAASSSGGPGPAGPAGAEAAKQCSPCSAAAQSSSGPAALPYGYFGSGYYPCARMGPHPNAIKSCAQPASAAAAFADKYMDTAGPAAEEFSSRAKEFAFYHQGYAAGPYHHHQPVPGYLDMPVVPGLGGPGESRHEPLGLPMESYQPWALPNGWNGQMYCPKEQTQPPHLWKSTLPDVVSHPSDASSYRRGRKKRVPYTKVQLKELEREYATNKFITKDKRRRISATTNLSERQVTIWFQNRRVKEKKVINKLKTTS

[15] = inhibitors of hydroxyurea-induced Chk1 phosphorylation, primary screen, imaging, HeLa, phospho-Chk1 antibody, percent positive cells (AID 1186); conditions: hydroxyurea-induced phospho-Chk1 immunofluorescence imaging, higher = more signal
[16] = inhibitors of hydroxyurea-induced Chk1 phosphorylation, primary screen, imaging, HeLa, phospho-Chk1 nuclear intensity (AID 1187); conditions: hydroxyurea-induced phospho-Chk1 immunofluorescence imaging, higher = more signal

| Structure (SMILES) | z-score [1] | z-score [2] | z-score [3] | composite z-score [4] | z-score [5] | z-score [6] | z-score [7] | z-score [8] | z-score [9] | composite z-score [10] | composite z-score [11] | composite z-score [12] | z-score [13] | z-score [14] | z-score [15] | z-score [16] |
| --- | --- | --- | --- | --- | --- | --- | --- | --- | --- | --- | --- | --- | --- | --- | --- | --- |
| Cc1ccc(N2C(=O)c3ccccc3[C@@H](C(=O)NC3CC3)[C@@H]2c2ccc(CO)cc2)nc1 | -0.0178 | -0.625 (inactive) | 0.584 (inactive) | -0.162 (inactive) | 0.0714 (inactive) | -0.155 (inactive) | 0.659 (inactive) | 0.188 (inactive) | 0.154 | -0.128 | -1.49 (inactive) | -0.0549 | -0.651 | -1.95 (inactive) | -0.0109 (inactive) | -0.28 (inactive) |
| CC[C@@H]1C=C(C(=O)O)[C@H](c2ccc(Br)cc2)N1S(=O)(=O)c1ccc(C)cc1 | -0.386 | -0.14 (inactive) | -0.459 (inactive) | -0.412 (inactive) | -0.116 (inactive) | -0.716 (inactive) | -0.593 (inactive) | 0.295 (inactive) | -1.51 | 0.157 | 0.693 (inactive) | 0.159 | -0.737 | -3.11 (inactive) | -0.0321 (inactive) | 0.0367 (inactive) |
| CCCC[C@@H]1C[C@H]1[C@@H](NC(=O)C(C)(C)C)c1ccc(C(F)(F)F)cc1 | -0.549 | 0.594 (inactive) | -0.858 (inactive) | -3.55 (inactive) | 3.07 (inactive) | 1.17 (inactive) | -0.483 (inactive) | -0.631 (inactive) | 2.01 | 0.0256 | 0.503 (inactive) | 0.414 | -0.948 | 1.43 (inactive) | -0.109 (inactive) | -0.236 (inactive) |
| COc1cc2c(cc1OC)CN(C(=O)[C@@H]1[C@H]3C(=O)O[C@H](c4ccccc4)[C@H](c4ccccc4)N3[C@H](c3ccccc3OCCO)[C@@]13C(=O)Nc1ccc(C#CCCO)cc13)CC2 | 0.0986 | 1.28 (inactive) | -0.0469 (inactive) | 0.379 (inactive) | 2.35 (inactive) | 1.98 (inactive) | 0.158 (inactive) | 0.793 (inactive) | 0.43 | 0.271 | 2.75 (inactive) | 0.827 | -2.18 | 3.45 (inactive) | 0.14 (inactive) | 0.598 (inactive) |
